# Shown are actives, neighbours in structure and some others; about 4.2% of the full set was active somewhere.
# hcDAF12 agonist = H. contortus DAF-12 nuclear receptor activators, primary screen, cell-based, luminescence, HEK293, lit1-tk-luc reporter | 370,000 tested, 1.4% active | activation, % at 6.8 µM | HEK293 hcDAF-12 lit1-tk-luc reporter; 0% DMSO, 100% Δ7-dafachronic acid | AID 652067, 2013;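 active means activation above the mean of all tested compounds plus 3 SD, cut at about 5.5% in these data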;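 further: 100% = response to 3 µM Δ7-dafachronic acid high control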
# ssDAF12 agonist = S. stercoralis DAF-12 nuclear receptor activators, primary screen, cell-based, luminescence, HEK293, GRIP1 co-expression, lit1-tk-luc. Nuclear hormone receptor DAF-12 (Strongyloides stercoralis). activation, % at 6.8 µM. 370,000 tested, 1% active. HEK293 ssDAF-12/GRIP1 lit1-tk-luc reporter; % of 3 µM dafachronic acid response;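 active means activation above the mean over all tested compounds plus 3 SD, cut at about 0.9% in these data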;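 further: 0% = DMSO-only wells and 100% = 3 µM delta7-dafachronic acid wells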
# Wnt act = Wnt/beta-catenin pathway activators, primary screen, cell-based, plate reader, single point; Wnt/beta-catenin reporter cell assay, activator; activation, % at 9.35 µM; 300,000 tested, 1.2% active; AID 743398, 2014; in the data active means activation above about 30%, passing the limit was not always enough; inconclusive means no clear call, values can overlap the other calls;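 further: 0% = neutral control wells and 100% = positive control wells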
# hgDAF12 agonist = H. glycines DAF-12 receptor agonists, primary screen, cell-based, luminescence, HEK293, GAL4 fusion, UAS-luciferase. 370,000 tested, 1.8% active. Nuclear hormone receptor DAF-12 (Heterodera glycines), GAL4 fusion. activation, % at 6.8 µM. HEK293 GAL4-hgDAF12 UAS-luciferase reporter, agonist luminescence; normalized to butyrate control;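 active means activation above a cutoff set at the mean of all screened compounds plus 3 SD, cut at about 10% in these data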;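 further: 0% = DMSO wells and 100% = sodium butyrate wells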
# DAX1 StAR inh = DAX1 (NR0B1) inhibitors on StAR promoter, primary screen, cell-based, luminescence, SF-1 (NR5A1), full-length DAX-1; HEK293T StAR-luciferase reporter, SF-1/DAX-1 repression relief; inhibition, % at 6.8 µM; 370,000 tested, 1.1% active;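 active means inhibition above the mean over all tested compounds plus 3 SD, cut at about 3.6% in these data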;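 further: 0% = DAX-1 cells with DMSO and 100% = cells lacking DAX-1 with DMSO; higher inhibition means more luminescence from relief of DAX-1 repression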
# esBAF inh = Bmi1 luciferase reporter increase in mESCs, primary screen, esBAF inhibitor project, mouse ES cells, Bmi1 luciferase knock-in, single point; AID 602393, 2012; reporter increase, % at 12.5 µM; 24 h; 100% = twice the neutral-well signal; 350,000 tested, 2% active; in the data active means activation above about 40%; inconclusive means no clear call, values can overlap the other calls;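 further: 0% = median of the plate's neutral control wells and 100% = double that signal; a rise in the Bmi1 reporter signal indicates esBAF inhibition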
# An asterisk follows results filed as active; ? = inconclusive; . = no result given.
SMILES,hcDAF12 agonist,ssDAF12 agonist,Wnt act,hgDAF12 agonist,DAX1 StAR inh,esBAF inh
CNC[C@H]1OCCCC[C@H](C)Oc2ccc(NC(=O)NC3CCCCC3)cc2C(=O)N([C@H](C)CO)C[C@@H]1C,.,.,.,.,.,-5
N#CCSc1ccccc1NC(=O)CN1C(=O)C2CC=CCC2C1=O (stereo not given),4,2.3*,-4,5,-5,2
COc1ccc(-n2nc(C(=O)NCC(=O)N3CCC(C)CC3)c3ccccc3c2=O)cc1Cl,2,-1,8,5,1,47*
O=C(Nc1ccc(Cl)cc1)c1csc([C@@H]2O[C@H](CO)[C@@H](O)[C@H]2O)n1,0,-1,2,4,-1,45*
O=c1c2ccccc2nc2c3ccccc3c(NCc3ccccn3)nn12,-2,0,49*,3,0,.
Cc1cc(-c2nnc(CCC(=O)NCc3cccc(C(F)(F)F)c3)o2)no1,0,0,-2,3,-1,12
COc1ccccc1CNC(=O)C1CC(c2ccccc2[N+](=O)[O-])=NO1 (stereo not given),6.1*,0,-3,1,0,-1
O=C(O)c1ccccc1NN=C1CCCCC1,-1,0,4,1,1,83*
CCC(=O)Nc1c(C(=O)Nc2cccc(OC)c2)oc2ccccc12,0,-1,.,5,1,43*
COc1ccc(CNC(=O)C[C@@H]2C[C@H]3c4cc(NC(=O)C5CCC5)ccc4O[C@H]3[C@H](CO)O2)cc1,.,.,.,.,.,3
Nc1ccccc1SCc1ccccc1Cl,1,-1,4,1,0,.
N#C/C(=C\c1ccc(N2CCOCC2)o1)C(=O)NC1CCCCC1,-2,-1,10,-2,0,46
COc1ccccc1S(=O)(=O)N[C@@H]1CC[C@@H](CCNC(=O)C2CCOCC2)O[C@@H]1CO,.,.,.,.,.,-4
Cc1cc(N/C=C/C(=O)c2ccc(Br)cc2)no1,2,0,33*,4,1,81*
Oc1ccc2ccccc2c1C=NNc1ccccn1,6.0*,2.0*,-23,2,-4,.
COCC(=O)N(C)C[C@@H]1Oc2ncc(C3=CCCCC3)cc2C(=O)N([C@@H](C)CO)C[C@H]1C,.,.,.,.,.,-2
O=C(NCCc1ccccc1)c1ccc(-n2cnnn2)cc1,0,-1,7,9,2,48*
N#C/C(=C\c1ccc(N2CCOCC2)o1)C(=O)NCC1CCCO1 (stereo not given),-2,12*,-1,1,0,0
COc1ccc(-c2noc(C3CCCN(C(=O)Nc4ccccc4)C3)n2)cc1 (stereo not given),0,-2,-1,5,0,59*
O=C(C[C@H]1CC[C@H](NC(=O)CCN2CCCCC2)[C@H](CO)O1)Nc1nccs1,.,.,.,.,.,-3
O=C(NNC(=O)c1ccc2c(c1)OCO2)NC1CCCCC1,-1,-1,.,2,-1,-2
CO[C@H]1CN(C)C(=O)c2cc(NS(=O)(=O)c3ccc(Cl)cc3)ccc2OC[C@H](C)N(C)C[C@H]1C,.,.,.,.,.,-1
COc1ccc(Cc2c(-c3ccccc3)nc3ccc(Cl)cn23)c(C)c1,2,0,17,5,2,23
C[C@@H]1CN([C@@H](C)CO)S(=O)(=O)c2ccc(-c3cccnc3)cc2O[C@H]1CN(C)C(=O)C1CCCCC1,.,.,.,.,.,0
COc1ccc(S(=O)(=O)N[C@H]2C=C[C@H](CC(=O)N3CCN(c4ccccc4)CC3)O[C@H]2CO)cc1,.,.,.,.,.,-2
SMILES,hcDAF12 agonist,ssDAF12 agonist,Wnt act,hgDAF12 agonist,DAX1 StAR inh,esBAF inh
C[C@@H]1CCCCO[C@@H](CN(C)S(=O)(=O)c2cn(C)cn2)[C@@H](C)CN([C@@H](C)CO)C(=O)c2cc(NS(=O)(=O)c3ccccc3)ccc2O1,.,.,.,.,.,-1
COc1ccccc1NC(=O)N(C)C[C@@H]1OCc2cn(nn2)CCCC(=O)N([C@@H](C)CO)C[C@@H]1C,.,.,.,.,.,-1
COc1ccc(S(=O)(=O)N2CCN(CC(O)CN3CCOCC3)CC2)cc1 (stereo not given),-2,-1,53*,-2,0,-12
Cc1ccc(-c2nn(-c3ccccc3)cc2CO)cc1,1,-1,14,10,1,90*
COc1ccc2c(c1)CCc1sc(NC(=O)c3ccco3)nc1-2,.,.,.,.,.,23
CCCC(=O)c1ccc(N2CCC(C)CC2)c(F)c1,-1,-2,52*,3,0,.
COc1cccc(NC(=O)N2C[C@H](O)COC[C@@H]3O[C@@H](CC(=O)NCc4ccccc4F)CC[C@H]32)c1,.,.,.,.,.,1
CCCCn1nc2cc(C(=O)NCCc3cccs3)ccc2c1OCC,-1,-2,3,1,0,41*
C[C@H](CO)N1C[C@H](C)[C@@H](CN(C)Cc2ccccn2)Oc2ncc(C#Cc3cccc(F)c3)cc2C1=O,.,.,.,.,.,-12
N#Cc1c(Cl)c(Cl)c2nnc(-c3ccc(Br)cc3)n2c1Cl,3,1.2*,-4,2,-1,.
CC(=O)c1ccccc1NC(=O)Cn1c(=O)cnc2ccccc21,6.1*,0,-6,-2,0,-4
COc1cccc(OCc2cc(C(=O)N(C)Cc3nc(C)cs3)no2)c1,2,0,27,6,4.5*,78*
C[C@@H]1CCCCO[C@H](CN(C)Cc2ccncc2)[C@@H](C)CN([C@@H](C)CO)C(=O)c2cc(NC(=O)CCC(F)(F)F)ccc2O1,.,.,.,.,.,-2
N#C/C(=C\c1ccc(OC(=O)c2cccs2)cc1)c1nc2ccccc2[nH]1,1,0,35*,5,0,.
c1ccc(-n2ncc3c(NCc4cccnc4)ncnc32)cc1,-1,-1,.,9,0,.
Cc1cccc(NC(=O)CCSc2ccccn2)c1,-2,0,?,7,1,.
C/C(=N\Nc1ccccn1)c1cccs1,3,0,10,10,3.9*,.
NNC(=O)c1ccc(CSc2nc3ccccc3s2)cc1,6.1*,-1,1,11*,0,41
CCC(=O)N1CCN(c2ccc(NC(=O)c3ccc4c(c3)OCO4)cc2)CC1,-2,-1,.,-3,0,3
Cc1cccc(OCC(=O)Nc2nnc(-c3ccco3)s2)c1,0,-1,20,-1,0,.
COc1ccc(CCCC(=O)O)c(C)c1,0,1.5*,-2,-1,0,-10
CCCN(C)C[C@H]1Oc2ncc(C#CC3CC3)cc2C(=O)N([C@H](C)CO)C[C@@H]1C,.,.,.,.,.,-3
CCC(=O)Nc1nc(-c2ccc3c(c2)CC(C)N3S(C)(=O)=O)cs1 (stereo not given),-1,-1,7,-1,-1,54*
COc1ccc(-c2noc(C3CCCN(C(=O)c4ccccc4)C3)n2)cc1 (stereo not given),-2,-2,0,4,-1,42*
CCCC(=O)NCc1nc2ccccc2n1C,1,-1,.,0,0,-5

# Bioassay records: PubChem BioAssay, several laboratories
